{
  "source": "ChEMBL document CHEMBL4513216",
  "about": "“Probing the Open Global Health Chemical Diversity Library for Multistage-Active Starting Points for Next-Generation Antimalarials” (ACS Infect Dis, 2020)",
  "note": "Among all 68,000 compounds or so, about 2,700 (4%) showed an effect of 50% or more. What follows is part of a selection rich in strong results, with near analogues and random picks from the rest.",
  "data": [
    {"system": "Plasmodium berghei", "assay": "Screen against P. berghei liver stage (PbLuc), transformed with Luciferase, at 2uM", "type": "functional, HepG2", "conditions": "tested at 2 uM", "units": {"INHIBITION": "%"}, "values": [
      {"smiles": "Cc1ccc(CN2CCc3ncnc(-c4ccncc4)c3CC2)o1", "INHIBITION": 76.36},
      {"smiles": "COc1cccc(-n2nnc(C(=O)N3CCC(C(N)=O)CC3)c2C)c1", "INHIBITION": 56.78},
      {"smiles": "CNc1nc(CNC(=O)Nc2cccc(F)c2)cs1", "INHIBITION": -88.54},
      {"smiles": "CCN1CCCC1CNC(=O)CCc1cccs1", "note": "(stereo not drawn)", "INHIBITION": 9.27},
      {"smiles": "CC(C)C(C)(C#N)NC(=O)Cn1cc(-c2ccccc2)cn1", "note": "(stereo not drawn)", "INHIBITION": -4.26},
      {"smiles": "CC(C)c1cc(C(=O)NCC(O)C2CCOCC2)nn1C(C)(C)C", "note": "(stereo not drawn)", "INHIBITION": -31.6},
      {"smiles": "COc1ccnc(NC(Cc2ccccc2)C(N)=O)n1", "note": "(stereo not drawn)", "INHIBITION": 33.9},
      {"smiles": "COc1c(CNC2CCCOc3ccccc32)c(C)nn1C", "note": "(stereo not drawn)", "INHIBITION": -18.88},
      {"smiles": "COc1ccccc1CC(=O)NS(=O)(=O)c1ccc(C(N)=O)cc1", "INHIBITION": 1.5},
      {"smiles": "COc1ccc(-c2csc3c2c(N)nc(=O)n3CC(N)=O)cc1", "INHIBITION": 23.16},
      {"smiles": "CC(C)CNC(=O)c1ccc(NC(=O)NC(C)c2ccccn2)cc1", "note": "(stereo not drawn)", "INHIBITION": -17.17},
      {"smiles": "CC(C)N1CCN(C(=O)c2ccccc2NCc2cccnc2)CC1", "INHIBITION": 8.73},
      {"smiles": "CC(C)NC(=O)CCCn1cnc2ccccc2c1=O", "INHIBITION": 35.43},
      {"smiles": "CO[C@@H]1CC[C@H]2[C@H]1OCCN2C(=O)c1ccc(C)nc1", "INHIBITION": 29.89},
      {"smiles": "CC(C)CC(CNC(=O)NCc1cc[nH]n1)N1CCOCC1", "note": "(stereo not drawn)", "INHIBITION": 40.29},
      {"smiles": "Cc1cc(C(=O)N2CCCC2c2c(C)nn(C)c2C)no1", "note": "(stereo not drawn)", "INHIBITION": 43},
      {"smiles": "CC(C)C(=O)NC1COC2(CCN(C(=O)c3cccnc3)CC2)C1", "note": "(stereo not drawn)", "INHIBITION": 9.53},
      {"smiles": "Cc1nc(CN2CCC3(CC2)CC(=O)N(C)c2ccccc23)cs1", "INHIBITION": 9.8},
      {"smiles": "Cc1cc(C)c2c(c1)NC(=O)C2CC(=O)O", "note": "(stereo not drawn)", "INHIBITION": 33.22},
      {"smiles": "CCN1CC2(CCOCC2)c2cc(NS(=O)(=O)CC)ccc21", "INHIBITION": 16.33},
      {"smiles": "CC(C)CCN1C[C@@H]2C[C@H](C(=O)Nc3ccccc3)[C@H](C1)O2", "INHIBITION": 73.15},
      {"smiles": "COc1ccc(CNC(=O)NCCc2csc(C)n2)cn1", "INHIBITION": -33.61},
      {"smiles": "CC(C)N(C)S(=O)(=O)N1CCCC1C(=O)N1CCSCC1", "note": "(stereo not drawn)", "INHIBITION": -36.67},
      {"smiles": "Cc1ccc(NC2CCN(C(=O)c3ccc(C)o3)CC2)nn1", "INHIBITION": -47.54},
      {"smiles": "CCn1cc(NC(=O)NC2CCCc3c2cnn3CCO)cn1", "note": "(stereo not drawn)", "INHIBITION": 56.57},
      {"smiles": "Cc1ccc2c(c1)C(=O)NCC1(CCN(C(=O)c3scnc3C)CC1)O2", "INHIBITION": -2.31},
      {"smiles": "O=C(NCCCNc1ccccn1)NCC1CCS(=O)(=O)C1", "note": "(stereo not drawn)", "INHIBITION": 41.93},
      {"smiles": "CN1CCN(Cc2nnc(C3CCN(C4CCCCC4)CC3)n2C)CC1", "INHIBITION": 26.81},
      {"smiles": "CN1CCO[C@@H]2CN(C(=O)NCc3ccccc3)CC[C@@H]2C1", "INHIBITION": 69.86},
      {"smiles": "Cc1cc(C(=O)NCC2OCCc3cn(CC4CC4)nc32)c(C)[nH]1", "note": "(stereo not drawn)", "INHIBITION": -28.58},
      {"smiles": "CCCS(=O)(=O)N1CCC2(CC1)CCn1c(-c3cnn(C)c3)cnc12", "INHIBITION": 18.05},
      {"smiles": "CCCNC(=O)C1CCN(Cc2csc(C(C)(C)C)n2)CC1", "INHIBITION": -21.58},
      {"smiles": "O=C(c1cccc(NCCO)c1)N1CCOCC1", "INHIBITION": 10.74},
      {"smiles": "Cc1cccc2cc(CO)c(N3Cc4cnc(C(C)(C)C)nc4C3)nc12", "INHIBITION": 30.89},
      {"smiles": "Cc1occc1C(=O)N1CCC2(CCCN(Cc3nccs3)C2)C1", "note": "(stereo not drawn)", "INHIBITION": 50.61},
      {"smiles": "CC(C)C(=O)N1CCCC1C(=O)Nc1cc(C(F)(F)F)ccc1F", "note": "(stereo not drawn)", "INHIBITION": 13.92},
      {"smiles": "NC(=O)c1ccc(N2CCN(Cc3c(Cl)cncc3Cl)CC2)nc1", "INHIBITION": -20.93},
      {"smiles": "CN(C)CCn1c([C@@H]2CCCO2)cc2cccnc21", "INHIBITION": 47.82},
      {"smiles": "COc1ccc(-c2ccc(C(=O)O)c(F)c2)c(F)c1", "INHIBITION": 17.01},
      {"smiles": "COCCNc1ncc(-c2cc(C)no2)c(-c2ccco2)n1", "INHIBITION": -29.24},
      {"smiles": "COc1cc(OC)cc(C(=O)N(C)Cc2nnc3ccccn23)c1", "INHIBITION": 34.39},
      {"smiles": "O=c1[nH]c(NCCO)nc2c1C1(CCCCC1)Cc1ccccc1-2", "INHIBITION": 53.55},
      {"smiles": "Cc1noc(C)c1C(=O)NCCN1CCOCC1", "INHIBITION": 63.46},
      {"smiles": "Cc1cc(CN2CCN(C(=O)CCCc3nc(C(C)C)no3)CC2)on1", "INHIBITION": 26.06},
      {"smiles": "Cn1ncc2c1CCCN(C(=O)C1CCC1)C2", "INHIBITION": 7.46},
      {"smiles": "CCNC(c1cccnc1)c1ccc(F)cc1F", "note": "(stereo not drawn)", "INHIBITION": 53.98},
      {"smiles": "CC(C)c1cc(C(=O)NCCCN(C)C)nc(N2CCCC2)n1", "INHIBITION": 27.54},
      {"smiles": "CCn1c(C)cc(C(=O)N2CCC(Nc3cccnn3)CC2)c1C", "INHIBITION": 56.58},
      {"smiles": "CN(CCC#N)C(=O)CSc1cc(F)ccc1F", "INHIBITION": 6.82},
      {"smiles": "Cn1c(C2CCCN2C(=O)c2cn(CCN)nn2)nc2ccccc21", "note": "(stereo not drawn)", "INHIBITION": -6.44},
      {"smiles": "Oc1cc(-c2nccs2)nc(C2CCN(Cc3cccs3)CC2)n1", "INHIBITION": -14.73},
      {"smiles": "Cc1ccc2c(c1)C(NCc1ncnn1C)CC2", "note": "(stereo not drawn)", "INHIBITION": 38.67},
      {"smiles": "Cc1nn(C)c2nc(NC(C)c3nnn[nH]3)sc12", "note": "(stereo not drawn)", "INHIBITION": -16.31}
    ]}
  ]
}
